# The supplement of paper PMC8975748
# Counter-ions that a name gives are not always drawn.
# Test system: Saccharomyces cerevisiae BY4741 SeMeCo community
# Experiment: z-score of subpopulation abundance vs DMSO median, subpopulation auxotrophic for M; higher = larger share of this subpopulation than in DMSO controls
# Settings: 10 µM; 24 h; SM minimal medium; subpopulation (auxotrophy): M
# Outline: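 Subpopulation abundance was reported as a z-score against the median of vehicle wells. The Saccharomyces cerevisiae BY4741 community, carrying four plasmids that each restored one auxotrophy and encoded a distinct fluorescent protein, was grown 24 h in minimal SM medium in 384-well plates holding library drugs at 10 µM final. Cells were paraformaldehyde-fixed and imaged by automated confocal microscopy, with single-auxotroph fluorescent strains used for thresholds and autofluorescence correction.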
row,Structure (SMILES),z-score of subpopulation abundance
1,CCCCOc1cc(C(=O)NCCN(CC)CC)c2ccccc2n1 [Dibucaine HCl],-0.03
2,Clc1ccc(CSC(Cn2ccnc2)c2ccc(Cl)cc2Cl)cc1 (centres undefined) [Sulconazole Nitrate],-2.96
3,COc1ccc(C2CNC(=O)C2)cc1OC1CCCC1 (centres undefined) [Rolipram],0.33
4,C[C@]12CC[C@@H]3c4ccc(O)cc4CC[C@H]3[C@@H]1CC[C@@H]2OC(=O)CCC1CCCC1 [Estradiol Cypionate],-0.43
5,C[C@@H](NCCCc1cccc(C(F)(F)F)c1)c1cccc2ccccc12 [Cinacalcet HCl],0.31
6,Cc1cc(/C=C/c2ccc3cc(N(C)C)ccc3[n+]2C)c(C)n1-c1ccccc1 [pyrvinium],0.61
7,CC(C)Cc1ccc(C(C)C(=O)O)cc1 (centres undefined) [Ibuprofen Lysine],-0.7
8,O=C(Cn1cnnn1)N[C@@H]1C(=O)N2C(C(=O)O)=C(CSc3nncs3)CS[C@H]12 [Ceftezole sodium],0.01
9,CC[N+](C)(C)c1cccc(O)c1 [Edrophonium chloride],0.34
10,Nc1ccc(S(N)(=O)=O)cc1 [Sulfanilamide],-0.87
11,CCCN(CCC)CCc1cccc2c1CC(=O)N2 [Ropinirole HCl],-0.4
12,CN(C)CCCC1(c2ccc(F)cc2)OCc2cc(C#N)ccc21 (centres undefined) [Citalopram HBr],-0.6
13,CN1CCCN=C1/C=C/c1cccs1 [Pyrantel Pamoate],1.45
14,CN(C)CCC[C@@]1(c2ccc(F)cc2)OCc2cc(C#N)ccc21 [Escitalopram Oxalate],0.05
15,CCCCCC(=O)O[C@]1(C(C)=O)CC[C@H]2[C@@H]3CCC4=CC(=O)CC[C@]4(C)[C@H]3CC[C@@]21C [Hydroxyprogesterone caproate],0.22
16,C[C@]12CCC(=O)C=C1[C@@H]1C[C@@H]1[C@H]1[C@@H]3[C@@H]4C[C@@H]4[C@@]4(CCC(=O)O4)[C@@]3(C)CC[C@@H]12 [Drospirenone],0.59
17,CC[C@H]1OC(=O)[C@H](C)[C@@H](O[C@H]2C[C@@](C)(OC)[C@@H](O)[C@H](C)O2)[C@H](C)[C@@H](O[C@@H]2O[C@H](C)C[C@H](N(C)C)[C@H]2O)[C@](C)(O)C[C@@H](C)/C(=N\OCOCCOC)[C@H](C)[C@@H](O)[C@]1(C)O [Roxithromycin],0.34
18,CCC(C)(C)c1ccc(CC(C)CN2C[C@@H](C)O[C@@H](C)C2)cc1 (some centres undefined) [Amorolfine HCl],9.64
19,CC(=O)N[C@H]1[C@H]([C@H](O)[C@H](O)CO)OC(C(=O)O)=C[C@@H]1NC(=N)N [Zanamivir],0.82
20,CCOc1cc(N)c([N+](=O)[O-])cc1C(=O)NC1CCN(CC2CC=CCC2)CC1 (centres undefined) [Cinitapride Hydrogen Tartrate],0.87

row,Structure (SMILES),z-score of subpopulation abundance
1,CCC(=O)c1c(O)cc(O)cc1O [Flopropione],0.69
2,CCCCCNC(=N)N/N=C/c1c[nH]c2ccc(OC)cc12 [Tegaserod Maleate],1.25
3,CC(C)c1c(C(=O)Nc2ccccc2)c(-c2ccccc2)c(-c2ccc(F)cc2)n1CC[C@@H](O)C[C@@H](O)CC(=O)O [Atorvastatin],-2.26
4,COc1ccc(C(C)=O)c(O)c1 [Paeonol],-0.69
5,Cc1cc(NS(=O)(=O)c2ccc(N)cc2)no1 [Sulfamethoxazole sodium],0.79
6,NC12CC3CC(CC(C3)C1)C2 [Amantadine],-0.63
7,COC(=O)C1=C(C)NC(C)=C(C(=O)OC(C)(C)CN(C)CCC(c2ccccc2)c2ccccc2)C1c1cccc([N+](=O)[O-])c1 (centres undefined) [Lercanidipine],0.27
8,NC1CCN(c2nc3c(cc2F)c(=O)c(C(=O)O)cn3-c2ccc(F)cc2F)C1 (centres undefined) [Tosufloxacin p-Toluenesulfonate Hydrate],-0.77
9,CC1(C)S[C@@H]2[C@H](NC(=O)[C@H](N)c3ccc(O)cc3)C(=O)N2[C@H]1C(=O)O [Amoxicillin],0.35
10,CCC1=C(C)CN(C(=O)NCCc2ccc(S(=O)(=O)NC(=O)N[C@H]3CC[C@H](C)CC3)cc2)C1=O [Glimepiride],-0.24
11,O=C(O)c1ccccc1C(=O)Nc1ccc(S(=O)(=O)Nc2nccs2)cc1 [Phthalylsulfathiazole],1.08
12,Clc1ccc(CCC(Cn2ccnc2)Sc2c(Cl)cccc2Cl)cc1 (centres undefined) [Butoconazole],-8.6
13,Cc1ccc(Sc2ccccc2N2CCNCC2)c(C)c1 [Vortioxetine],0.08
14,CN(Cc1cnc2nc(N)nc(N)c2n1)c1ccc(C(=O)N[C@@H](CCC(=O)O)C(=O)O)cc1 [Methotrexate disodium],-6.18
15,Clc1ccc(CCC(Cn2ccnc2)Sc2c(Cl)cccc2Cl)cc1 (centres undefined) [Butoconazole nitrate],-9.08
16,CC[C@@H]1/C=C(\C)C[C@H](C)C[C@H](OC)[C@H]2O[C@@](O)(C(=O)C(=O)N3CCCC[C@H]3C(=O)O[C@H](/C(C)=C/[C@@H]3CC[C@H](Cl)[C@H](OC)C3)[C@H](C)[C@@H](O)CC1=O)[C@H](C)C[C@@H]2OC [Pimecrolimus],1.75
17,CN(Cc1cnc2nc(N)nc(N)c2n1)c1ccc(C(=O)N[C@@H](CCC(=O)O)C(=O)O)cc1 [Methotrexate],-4.24
18,CCC[S+]([O-])c1ccc2[nH]c(NC(=O)OC)nc2c1 (centres undefined) [Albendazole Oxide],-0.33
19,COC(=O)C1=C(C)NC(C)=C(C(=O)OC)C1c1ccccc1[N+](=O)[O-] [Nifedipine],0.13
